Values joined by “and” are separate entries in the source; they are usually repeats but may differ in a detail not shown here. Identical values can stand only once. Active and inactive are the calls of the source. How the source made its calls: active means hit-call score of the fitted dose curve at least 0.9, where 1 is the maximum; inactive means score below 0.9.

The experiment can be described thus: CCTE_Simmons_MITO_max_resp_rate: CCTE's HepG2 Seahorse XF Respirometric Screening Assay at Maximal Respiratory State [uncoupled], Simmons Lab (AID 2284002). The settings on record: actives raise or lower the signal. How it is done: CCTE_Simmons_MITO is cell-based, respirometric assay using HepG2 cells and a Seahorse XF Analyzer to measure oxygen consumption rates over four temporal phases spanning a total of 72 minutes: pre-injection (pre-treatment), basal (following test compound injection), maximal (following FCCP uncoupler injection), and inhibited (following rotenone/antimycin A injection)CCTE_Simmons_MITO_max_resp_rate is one of 4 assay components calculated from the CCTE_Simmons_MITO assay. It is designed to make measurements of maximal respiration using a form of respirometric reporter, as detected with […] signals by Seahorse XF96 technology. Data from the assay component CCTE_Simmons_MITO_max_resp_rate was analyzed at the endpoint, CCTE_Simmons_MITO_max_resp_rate_OCR, with bidirectional fitting relative to DMSO as the negative control and baseline of activity. Using a type of respirometric reporter, measures of maximal respiration for gain or loss-of-signal activity can be used to understand cellular oxygen consumption as it relates to cellular respiration. To generalize the intended target to other relatable targets, this assay endpoint is annotated to the mitochondria intended target family, where the subfamily is respiration.
Test chemicals were administered as a titrated series of 7 concentrations from 125 nM up to 100 uM [final] prior to kinetic endpoint detection at 6 minute intervals [3 min mix followed by 3 minutes measure] for 72 minutes. Three biological replicates of technical singles were run for every chemical concentration tested. Dimethylsulfoxide [DMSO] was used as the vehicle control. The electron transport chain inhibitor fenpyroximate was used as the positive control for decreased basal respiration and was administered as a titrated series of 6 concentrations from 250 nM up to 2.75 uM [final] with technical triplicates for the top concentration only. The uncoupler 2,4-dintirophenol was used as the positive control for increased basal respiration and was administered as a titrated series of 6 concentrations from 938 nM up to 40 uM [final] with technical triplicates for the top concentration only. A Seahorse XF Analzyer is required to measure the response.
With `Oc1ccc(C(c2ccc(O)cc2)C(Cl)(Cl)Cl)cc1`, the AC50 – broadly, the midpoint of the concentration-response curve, whichever way the signal moves – was 21.7 µM (active).

As to `CCCCC(CC)CN1C(=O)C2C3C=CC(C3)C2C1=O` (configuration not stated), the half-maximal activity concentration (AC50) was 32.1 µM (active).

For `CCCCOC(=O)C(C)Oc1ccc(Oc2ccc(C(F)(F)F)cn2)cc1` (configuration not stated), the molecule was called inactive.

Turning to `CCOC(=O)NCCOc1ccc(Oc2ccccc2)cc1`, the half-maximal activity concentration (AC50) is 19.8 µM (active).

Regarding `CCCCOC(=O)[C@@H](C)Oc1ccc(Oc2ccc(C(F)(F)F)cn2)cc1`, the call was inactive.

Consider `C[C@]12C[C@H](O)[C@H]3[C@@H](CCC4=CC(=O)CC[C@@]43C)[C@@H]1CC[C@@H]2C(=O)CO`, for which the result was inactive.

`Cc1nn(C)c(Oc2ccccc2)c1C=NOCc1ccc(C(=O)OC(C)(C)C)cc1`: the concentration at half-maximal activity (AC50) was 884 nM (active) and 948 nM (active).

Regarding `CC(C)CCCCCCc1ccc(O)cc1`, the AC50 was 43.8 µM (active).

Turning to `CC(=O)[C@H]1CC[C@H]2[C@@H]3CCC4=CC(=O)CC[C@]4(C)[C@H]3CC[C@]12C`, the AC50 was 13.4 µM (active).

For the molecule `N#CSCSc1nc2ccccc2s1`, the AC50 was 22.7 µM (active).

As for `N[C@@H](Cc1cc(I)c(Oc2ccc(O)c(I)c2)c(I)c1)C(=O)O`, the result was inactive.

For the molecule `O=C(O)C1(C(=O)Nc2ccc(Cl)cc2Cl)CC1`, the AC50 is 37.8 µM (active).

Turning to `CCCCC(CC)COC(=O)c1ccccc1C(=O)O` (configuration not stated), the molecule was classed as inactive.

On to `O=C(Nc1ccc([N+](=O)[O-])cc1Cl)c1cc(Cl)ccc1O`, for which the concentration at half-maximal activity (AC50) is 0.928 µM (active).

Consider `C=CCOC(Cn1ccnc1)c1ccc(Cl)cc1Cl` (configuration not stated), for which the half-maximal activity concentration (AC50) is 38.2 µM (active).

For the molecule `CC(C)(c1ccc(O)cc1)c1ccc(O)cc1`, the half-maximal activity concentration (AC50) is 37.1 µM (active) and 34.8 µM (active).

With `O=C(c1ccc(O)cc1O)c1ccc(O)cc1O`, the molecule was classed as inactive.

(Values after PubChem BioAssay (EPA / NIEHS).)
